# Experimental data: PubChem BioAssay (NCI)
# The panel holds about 83,000 compounds, 20% with a hit somewhere; the sample as a whole holds those more often.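 Interpretation: 100, growth as untreated; towards 0, rising growth inhibition; 0, no net growth; 0 to -100, cell death. Compounds scoring below 10 were considered active.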 A number with no mark means an inactive call. The source made the active and inactive calls.
# Key:
# Assay in all cases: NCI-60 one-dose screen, 48 h (100 = growth as untreated, 0 = no growth, -100 = all killed)
# Details in all cases: 10 µM unless noted
# [1] = tested on: EKVX NSCLC
# [2] = tested on: SN12C renal
# [3] = tested on: UO-31 renal
# [4] = tested on: TK-10 renal
# [5] = tested on: ACHN renal
# [6] = tested on: CAKI-1 renal
# [7] = tested on: A498 renal
# [8] = tested on: MOLT-4 leukemia
# [9] = tested on: CCRF-CEM leukemia
SMILES,growth [1],growth [2],growth [3],growth [4],growth [5],growth [6],growth [7],growth [8],growth [9]
CCn1cc(-c2ccnc3[nH]c(-c4cccc(CN(C)C)c4)cc23)c(-c2ccc(NC(=O)N(C)C)cc2)n1,55.4%,24.1%,-10.7% (active),44.3%,15.4%,6.96% (active),-34.1% (active),7.17% (active),–
COc1cc(CCc2cc(NC(=O)c3ccc(N4C[C@@H](C)N[C@@H](C)C4)cc3)n[nH]2)cc(OC)c1,84.7%,31.1%,9.25% (active),57.6%,39.5%,–,-1.03% (active),10.6%,29.6%
CC(C)c1cc(CNc2nc(Nc3cc(C4CC4)[nH]n3)cc(N3CCN(C)CC3)n2)on1,7.39% (active),9.72% (active),-2.19% (active),-16.4% (active),8.49% (active),4.85% (active),-78.5% (active),0.889% (active),–
Nc1c(C(=O)c2ccccc2)sc2nc(-c3cccs3)ccc12,60.8%,44.9%,48.7%,56.7%,54.3%,38.5%,–,28.1%,19.1%
CC(C)[C@@H]1CC[C@@H]2[C@@H]1[C@H](OC(=O)/C=C/c1ccccc1)[C@]1(C(C)C)C[C@@H](OC(=O)CO)[C@@]2(C)O1,63%,49.7%,3.86% (active),94.9%,17%,65.5%,-51.8% (active),58.4%,–
C#Cc1cccc(Nc2ncnc3cc4c(cc23)OCCOCCOCCO4)c1,42.5%,42%,27.2%,7.84% (active),16.3%,–,24.1%,53.3%,73.3%
COC(=O)[C@]12CC[C@@H](C)[C@H](C)[C@@H]1C1=CC[C@@H]3[C@@]4(C)C[C@@H](OC(=O)/C=C/c5ccccc5)[C@H](O)[C@@](C)(CO)[C@@H]4[C@H](O)C[C@@]3(C)[C@]1(C)CC2,33.8%,-83.2% (active),19.6%,18.1%,3.47% (active),15.6%,–,0.848% (active),18.8%
COc1cc(-c2cc(-c3ccc(Nc4ccnc5cc(Cl)ccc45)cc3)nc(N3CCOCC3)n2)cc(OC)c1OC,30.9%,-11.9% (active),37.5%,-75.9% (active),16.7%,–,102%,19.6%,-4.98% (active)
CCCCCCC1(/C=N/NC(N)=O)NC(=O)NC1=O (stereo not given),91.8%,105%,87.2%,99.1%,105%,91.7%,–,101%,102%
COc1cc(-c2nc(C(=O)NCC(=O)O)nn2-c2ccc(Cl)cc2)cc(OC)c1OC,91.7%,101%,90.5%,117%,112%,–,107%,100%,84.2%
O=CC(OC(=O)c1ccccc1)C(OC(=O)c1ccccc1)C(COC(c1ccccc1)(c1ccccc1)c1ccccc1)OC(=O)c1ccccc1 (stereo not given),88.8%,61.8%,19.8%,77.8%,60%,–,122%,-14.6% (active),-18.6% (active)
Cc1cn(-c2cc(NC(=O)c3ccc(C)c(Nc4nccc(-c5cccnc5)n4)c3)cc(C(F)(F)F)c2)cn1,69.6%,66.9%,-3.45% (active),75.1%,55.8%,–,82.2%,42.9%,36.2%
COc1ccc(C2CC(=O)c3c(O)c(OC)c(OC)c(OC)c3O2)cc1O (stereo not given),50.4%,45.4%,51.6%,70.6%,40.4%,38.9%,–,22%,24.2%
Cc1cc([C@@H](C)Nc2ccccc2C(=O)O)c2nc(N3CCOCC3)cc(=O)n2c1,61.7%,44.1%,15.7%,42.6%,46.3%,–,-36.7% (active),20.6%,23.5%
Cc1nc2ccc(-n3ncc(C(=O)c4cc5ccccc5[nH]4)c3N)cc2[nH]1,63.9%,61.2%,48.9%,71.3%,49.8%,–,8.03% (active),25.1%,43.8%
O=C(COc1cccc(/C=C2\Cc3ccc(Cl)cc3C2=O)c1)Nc1nccs1,98.1%,89.3%,-68% (active),142%,91.8%,78.2%,98.3%,37.3%,–
CC1CCC(n2cnc3c(Cl)ncnc32)O1 (stereo not given),94.5%,110%,96.4%,88%,104%,–,124%,113%,–

SMILES,growth [1],growth [2],growth [3],growth [4],growth [5],growth [6],growth [7],growth [8],growth [9]
C=CC(=O)Nc1cc(Nc2nccc(-c3cn(C)c4ccccc34)n2)c(OC)cc1N(C)CCN(C)C,-46.2% (active),-59.3% (active),-83.2% (active),-17.1% (active),-95.4% (active),–,-58.3% (active),-52.7% (active),-17.1% (active)
CC[C@H](Nc1ncnc2nc[nH]c12)c1nc2cccc(F)c2c(=O)n1-c1ccccc1,80.1%,51.6%,31.3%,17.4%,41.5%,–,-14.3% (active),62.2%,52.3%
COCC(=O)NC/C=C/c1ccc2ncnc(Nc3ccc(Oc4ccc(C)nc4)c(C)c3)c2c1,38.9%,34.9%,16.8%,5.8% (active),16.1%,–,24.6%,29.3%,79.2%
Cc1ccc(NC(=O)Nc2ccc(Nc3ncnc4sc5c(c34)CCOC5)cc2)cc1Cl,110%,102%,78.6%,103%,94.6%,–,90.4%,88.9%,90.3%
Cc1ccc(NC(=O)c2ccc(CN3CC[C@H](N(C)C)C3)c(C(F)(F)F)c2)cc1Nc1nccc(-c2cncnc2)n1,15.3%,-32.6% (active),-61.3% (active),-30.1% (active),1.22% (active),–,-59.9% (active),-4.64% (active),4.61% (active)
CC(C)c1ccc(/C=N/Nc2nc3ccccc3s2)cc1,87.2%,86.3%,57.1%,148%,103%,–,92.8%,70.5%,84.8%
Nc1c2c(c(O)c3c1=C(CO)C=N3)=NCCS2=O (stereo not given),-43.1% (active),-33.2% (active),-66.8% (active),117%,-18.8% (active),–,-45.6% (active),-33.8% (active),4.74% (active)
CCN(CC)CCNc1ccc(N=Nc2cnc3ccccc3c2)c2ccccc12,-2.28% (active),-88.9% (active),-94.2% (active),-79% (active),-69.6% (active),–,-91.5% (active),-49.7% (active),-78.2% (active)
[2H]C1([2H])[C@H](C)O[C@H](C)C([2H])([2H])N1c1ccc(NC(=O)c2cccc(-c3ccc(OC(F)(F)F)cc3)c2C)cn1,61.4%,56.6%,54.5%,63.6%,78.1%,–,53.9%,39.9%,64.3%
CCN1/C(=C/C=C/c2n(-c3ccccc3)c3ccc(-c4nc5ccccc5s4)cc3[n+]2CC)N(c2ccccc2)c2ccc(-c3nc4ccccc4s3)cc21,9.19% (active),-2.95% (active),-7.26% (active),-2.12% (active),-3.27% (active),–,-12.7% (active),16.5%,24.5%
CC(C)CC(=O)Nc1n[nH]c2c1CN(C(=O)C1CCN(C)CC1)C2(C)C,57.8%,19.2%,80.9%,49.2%,54.2%,–,7.55% (active),4.42% (active),7.27% (active)
O=C(Nc1cn[nH]c1-c1nc2ccc(CN3CCOCC3)cc2[nH]1)NC1CC1,68.5%,17%,-22.1% (active),44%,36.1%,–,-15.5% (active),-5.45% (active),–
C[C@@H](Oc1cc(-c2cnn(C3CCNCC3)c2)cnc1N)c1c(Cl)ccc(F)c1Cl,0.0738% (active),-41% (active),-73.4% (active),-36.2% (active),-45.9% (active),–,-68.3% (active),-34.5% (active),-19.5% (active)
Cc1cc2c(-c3nc4ccccn4c3N)c(O)c(O)cc2c(O)c1-c1c(C)cc2c(-c3nc4ccccn4c3N)c(O)c(O)cc2c1O,21.8%,10.1%,31.2%,11.9%,17.4%,–,2.77% (active),23.5%,23.1%
CCOc1cc2ncc(C#N)c(Nc3ccc(F)c(Cl)c3)c2cc1NC(=O)/C=C/CN(C)C,-22% (active),-51.7% (active),–,-75.9% (active),-94.3% (active),-59.6% (active),-3.54% (active),-26% (active),0.208% (active)
C[C@@H]1COCCN1c1cc(C2([S@](C)(=N)=O)CC2)nc(-c2ccnc3[nH]ccc23)n1,54.2%,41%,–,42.9%,7.85% (active),28.9%,-21.2% (active),7.26% (active),7.78% (active)
Cn1cc(-c2ccc(F)c(C(F)(F)F)c2)nc1C1CCN(c2ncnc3[nH]ncc23)CC1,88%,63.7%,–,66.6%,73.4%,62.2%,66.5%,65.5%,72.4%
